# Laboratory results taken from PubChem BioAssay AID602252 (Broad Institute, 2012).
# Among all 300,000 compounds or so, about 2,700 (0.9%) were called active. The list comes from a sample in which actives are over-represented; it also holds similar structures and randomly drawn compounds. Values without a mark were called inactive.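 How the source made its calls: active means mean inhibition of at least 30% with at least half of replicates also reaching 30%; inconclusive means no clear call, values can overlap the other calls; inactive means the rest.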
# Target: Golgi-associated PDZ and coiled-coil motif-containing protein (Homo sapiens) (UniProt Q9HD26)
# Experiment: untagged CAL PDZ binding inhibitors, primary screen, biochemical, fluorescence polarization, HTS (AID 602252);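 further: 0% = DMSO neutral control and 100% = excess unlabeled competitor peptide PRC23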
# Conditions: purified CAL PDZ, TMR-peptide fluorescence polarization, 1 h; at 24.9 µM; stronger effect = higher value
row,Compound,inhibition
1,O=C(NCCc1c[nH]c2ccc(Cl)cc12)c1ccc([N+](=O)[O-])cc1,-7.41%
2,O=C(CCc1ccccc1)Nc1nn[nH]n1,-4.68%
3,CCN(CC(=O)NCc1ccco1)S(=O)(=O)c1ccc(F)cc1,-5.17%
4,CCCCCCn1c(SCC(=O)c2ccccc2)nc2c1c(=O)[nH]c(=O)n2C,-0.797%
5,O=C(O)c1cnn2c(C(F)(F)F)cc(-c3ccccc3)nc12,0.025%
6,COc1ccc(OCc2cc(C(=O)N3CCCC3)no2)c2ccccc12,-4.16%
7,Cc1ncoc1C(=O)NCCC(c1ccccc1)c1ccccc1,56.7% (active)
8,Nn1c(Cc2cccc3ccccc23)nnc1SCC(=O)N1CC(=O)Nc2ccccc21,1.45%
9,COC(=O)c1ccc(NC(=O)Nc2ccc(C)cc2)cc1,-0.88%
10,CN(Cc1ccccc1)C(=O)c1ccc(COc2ccccc2)cc1,-2.72%
11,O=C(CSC(=S)N1CCCCC1)c1c(F)cccc1F,79.2% (active)
12,CCOC(=O)c1ccc(NC(=S)Nc2cc(C)cc(C)n2)cc1,-17%
13,CCN(CC)S(=O)(=O)c1ccc(N2CCOCC2)c(C(=O)O)c1,-7.23%
14,CCC(=O)N1CCc2cc(Br)c(S(=O)(=O)NCCN3CCCCC3CC)cc21 (stereo not given),-29.4%
15,COc1ccc(C(CNC(=O)c2cccnc2SC)N2CCOCC2)cc1 (stereo not given),-3.62%
16,O=C(Cc1ccc(S(=O)(=O)N2CCOCC2)s1)Nc1ccc(Br)c(C(F)(F)F)c1,-2.21%
17,CCCCCCCCNS(=O)(=O)CCNC1CCCCC1,0.068%
18,CN1CCN(S(=O)(=O)c2ccc(N3CCN(c4ccccc4O)CC3)c([N+](=O)[O-])c2)CC1,-6.2%
19,CC(C)N(C(=O)CSc1nnc(NC2CC2)s1)c1ccccc1,31.5% (active)
20,Cc1ccc(CNC(=O)C(=O)c2cn(CC(=O)N3CCOCC3)c3ccccc23)cc1,-3.01%
21,CCCCNc1c(-c2ccc(OC)c(Sc3ccc(OC)cc3)c2)nc2ccc(Cl)cn12,0.771%
22,O=C(Cn1c(-c2cncs2)nc2ccccc21)NC1CCCC1,41.1% (active)
23,Fc1ccc(NC(=S)N2CCc3[nH]c4ccccc4c3C2)cc1,0.223%
24,CCCc1cc(-c2n[nH]c(=S)n2Cc2ccccc2)cs1,-5.83%
25,COc1ccc(Nc2ncnc3sc(-c4ccccc4)cc23)c(OC)c1,179% (active)
